Screening data (PubChem BioAssay)
Hits are enriched below; roughly 3.7% of the tested compounds scored in any of these assays.
B2AR arrestin ag – agonists recruiting beta-arrestin to human beta2-adrenergic receptor; Potency, µM (doses to about 46.1 µM), usual class: activators; 44,000 tested, under 10 active; AID 1347077; P07550; HTLA Tango cells, beta-arrestin recruitment, luciferase luminescence, 18 h;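 also: potency is read from the fitted curve at half-maximal effect; 0% = DMSO and full agonism = EC100 isoproterenol or metaproterenol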
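Ligand-induced beta-arrestin recruitment to recombinant beta2-AR is measured via a tTA-driven luciferase reporter in Tango cells after 18 hr compound exposure at 37 degrees C. Concentrations span up to 46 microM.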
GALK inh – inhibits human galactokinase; P51570; recombinant GALK, Kinase-Glo ATP luminescence, 1 h; Potency, µM (doses to about 57.5 µM), for the others: at the top dose activity, negative = inhibition, actives largely listed as inhibitors; 44,000 tested, under 10 active;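 also: plate controls were full GALK reaction for no effect and reaction lacking GALK for full effect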
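5 nM GALK with 35 µM ATP and 100 µM galactose in HEPES pH 8.0, MgCl2, NaCl, DTT, BSA; 1 h RT reaction, remaining ATP detected by Kinase-Glo Plus luminescence after 10 min; qHTS concentration series.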
HTT-AS act – HTT-AS promoter activation; HEK293 HTT-AS promoter firefly luciferase reporter, 24 h; response scale: percent change from vehicle, -100% = no light; Potency, µM (titrated, usually from 57.5 µM), without a hit: at the highest dose activity change, positive = activation, actives largely listed as activators; 48,000 compounds, 0.24% hits; AID 1508624; also: potency is read from the fitted curve at half-maximal effect; nearly all actives have a fitted effect of over 55% in size
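Firefly luciferase signal from promoter-reporter HEK293 cells was scaled between vehicle (0%) and zero RLU (-100%). Compounds were tested at final concentrations of up to 57.5 uM over 24 h at 37 degrees C. PTC124 at 50 uM final served as control inhibitor.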
GPR32 ag – GPR32 (DRV1) agonism, beta-arrestin recruitment | O75388 | CHO-K1 GPR32 beta-arrestin PathHunter luminescence, 90 min; zero percent set by DMSO-only wells | activation, % at 76.9 µM | 48,000 compounds, 2.5% hits;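 active = activation of at least 60% and not above a set upper limit, about 1 call in 100 departs from these limits; inconclusive = activation of 40% to 60%, or above that upper limit; inactive = activation under 40%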; also: 0% is about no effect
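Agonism was scored as beta-arrestin recruitment to ProLink-fused GPR32 in stably transfected CHO-K1 cells, giving a chemiluminescent beta-Gal signal; compounds were incubated 90 min at 37 °C.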
HTT prom inh – inhibitors of huntingtin promoter activity | HEK293 HTT promoter firefly luciferase reporter, 24 h | Potency, µM (series often up to 57.5 µM), inactives show top-dose activity change, negative = inhibition, actives largely listed as inhibitors | 48,000 compounds, 0.93% hits; also: potency is read from the fitted curve at half-maximal effect; nearly all actives have a fitted effect of over 50% in size
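Quantitative HTS used concentration series of up to 57.5 uM final on HEK293 luciferase reporter cells, 24 h at 37 degrees C. Readout was Dual-Glo firefly luminescence.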
PTAP-TSG101 blk – blocks PTAP binding to human TSG101, validation. Fluorescence polarization, FITC-PTAP peptide/Tsg101, 20 min. Q99816. 44,000 tested, under 10 active. Potency, µM (highest dose often 115 µM), usual class: inhibitors. AID 1347069; also: potency is read from the fitted curve at half-maximal effect; 0% is about no effect
Target sequence (Q99816 whole entry, looked up): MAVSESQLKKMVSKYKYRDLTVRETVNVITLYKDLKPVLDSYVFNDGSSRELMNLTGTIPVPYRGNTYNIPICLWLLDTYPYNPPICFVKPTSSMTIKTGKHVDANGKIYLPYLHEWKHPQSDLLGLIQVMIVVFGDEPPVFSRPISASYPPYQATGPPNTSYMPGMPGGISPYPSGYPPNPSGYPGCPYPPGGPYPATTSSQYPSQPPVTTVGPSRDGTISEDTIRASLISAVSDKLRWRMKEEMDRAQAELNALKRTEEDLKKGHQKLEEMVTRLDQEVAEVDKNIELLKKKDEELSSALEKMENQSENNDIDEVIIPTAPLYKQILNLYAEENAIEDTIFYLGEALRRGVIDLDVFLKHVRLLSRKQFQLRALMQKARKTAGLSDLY
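Steps: Tsg101 binding domain (10 uM final) in HEPES pH 7.5/NaCl/Tween 20/EDTA/TCEP; add compound; add FITC-PTAP peptide (50 nM final); incubate 20 min r.t.; read polarization.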
* hit, by the source's call; ! = not confirmed by another sample; [ ] = remark or other dose. Unless noted, calls follow the shape of the dose curve; as a rule, active = well fitted curve in the direction sought with a large enough effect; inconclusive = small, poorly fitted or top-dose-only effect, or another doubt; inactive = no such curve, though single readings can be large; an effect the other way counts as inactive or inconclusive.

For CCOc1ccc(CCNc2ncnc3onc(-c4ccc(Cl)cc4)c23)cc1 the results were B2AR arrestin ag inactive, GALK inh -1%, HTT-AS act -68%, GPR32 ag -3, HTT prom inh 14µM* and PTAP-TSG101 blk inactive.
For COc1cc(OC)cc(-c2cc3nc(C)c(CCC(=O)Nc4ccc(F)c(Cl)c4)c(C)n3n2)c1 the results were B2AR arrestin ag inactive, GALK inh 1%, HTT-AS act -83%, GPR32 ag -12, HTT prom inh 1.6µM* and PTAP-TSG101 blk inactive.
`COc1ccc(Nc2oc(-c3ccc(COc4cccc(C)c4)o3)nc2C#N)cc1` gave B2AR arrestin ag inactive, GALK inh 0%, HTT-AS act -22%, GPR32 ag 97*, HTT prom inh -18% and PTAP-TSG101 blk inactive.
For CCCNC(=O)C1CCN(Cc2cc3ccccc3n2Cc2ccccc2)CC1 the results were B2AR arrestin ag inactive, GALK inh 3%, HTT-AS act -24%, GPR32 ag -13, HTT prom inh -30% and PTAP-TSG101 blk inactive.
Screening CN1CCN(c2ccc(-c3nc(-c4ccccc4)no3)cc2[N+](=O)[O-])CC1 returned B2AR arrestin ag inactive, GALK inh 2%, HTT-AS act -90%, GPR32 ag 83*, HTT prom inh inconclusive and PTAP-TSG101 blk inactive.
Screening CCc1ccc(C(=O)Nc2cc(CN3CCN(C)CC3)cc(C(F)(F)F)c2)cc1C#Cc1cnc2ccnn2c1 returned HTT-AS act -30% and HTT prom inh -22%.
For Cc1ccc(C(=O)Nc2ccc(-c3nc4ccccc4s3)cc2C)cc1C the results were B2AR arrestin ag inactive, GALK inh 0%, HTT-AS act inconclusive, GPR32 ag 21, HTT prom inh 45% and PTAP-TSG101 blk inactive.
`COc1ccc(N2CCN(C(=O)CCc3c(C)nc4cc(-c5ccc(Cl)cc5)nn4c3C)CC2)cc1` gave B2AR arrestin ag inactive, GALK inh 7%, HTT-AS act -78%, GPR32 ag -2, HTT prom inh 0.32µM* and PTAP-TSG101 blk inactive.
Cc1ccccc1-c1noc(-c2cc3ccccc3oc2=O)n1 was read as B2AR arrestin ag inactive, GALK inh 3%, HTT-AS act 2.5µM*, GPR32 ag -17, HTT prom inh 110% and PTAP-TSG101 blk inactive.
Screening COc1ccc(C2C=C(c3ccccc3)Nc3nc(NS(=O)(=O)c4ccc(Cl)cc4)nn32)cc1 (stereo not drawn) returned B2AR arrestin ag inactive, GALK inh 2%, HTT-AS act -11%, GPR32 ag inconclusive, HTT prom inh -12% and PTAP-TSG101 blk inactive.
Screening COc1ccc(CN2CCc3c(c(=O)n4ncc(C(=O)N5CCN(c6ccc(F)cc6)CC5)c4n3C)C2)cc1 returned B2AR arrestin ag inactive, GALK inh -2%, HTT-AS act -51%, GPR32 ag -10, HTT prom inh 13µM* and PTAP-TSG101 blk inactive.
Cc1ccc(C(C)(C)C)c(OCC(=O)NCCc2nc3ccccc3[nH]2)c1 was read as B2AR arrestin ag inactive, GALK inh 2%, HTT-AS act -13%, GPR32 ag 61*, HTT prom inh 4% and PTAP-TSG101 blk inactive.
OCc1cnc(SCc2cccc(F)c2)n1Cc1ccc(F)cc1 was read as B2AR arrestin ag inactive, GALK inh 2%, HTT-AS act -31%, GPR32 ag 89*, HTT prom inh -19% and PTAP-TSG101 blk inactive.
`CC=CC(=O)N(CC)c1ccccc1C` gave HTT-AS act -40% and HTT prom inh -10%.
For COc1ccc(N2CCN(C(=O)c3c(C)nn(-c4ccc(F)cc4)c3-n3cccc3)CC2)cc1 the results were B2AR arrestin ag inactive, GALK inh -4%, HTT-AS act 0%, GPR32 ag -5, HTT prom inh -22% and PTAP-TSG101 blk inactive.
Cc1oc(-c2ccc(C(=O)NCCC(C)C)cc2)nc1CN1CCc2ccccc21 was read as B2AR arrestin ag inactive, GALK inh 1%, HTT-AS act -47%, GPR32 ag -1, HTT prom inh inconclusive and PTAP-TSG101 blk inactive.
`Cc1cc(NC(=O)c2oc3c(c2C)-c2[nH]ncc2CC3)ccc1Br` gave B2AR arrestin ag inactive, GALK inh 3%, HTT-AS act 1.1µM*, GPR32 ag -5, HTT prom inh 68% and PTAP-TSG101 blk inactive.
Screening CCCCCn1c(=N)n(CC(O)COc2cccc(C)c2)c2ccccc21 (stereo not drawn) returned B2AR arrestin ag inactive, GALK inh 4%, HTT-AS act -33%, GPR32 ag 90*, HTT prom inh inconclusive and PTAP-TSG101 blk inactive.
`c1ccc2[nH]c(-c3cscn3)nc2c1` gave HTT-AS act 19µM*!, GPR32 ag -14 and HTT prom inh 67%.
Screening O=c1cc(-c2ccccc2)oc2cc(O)cc(O)c12 returned HTT-AS act 24µM* and HTT prom inh 43%.
COc1cc(OC)cc(-c2nc(-c3cccc(C)c3)no2)c1 was read as B2AR arrestin ag inactive, GALK inh 2%, HTT-AS act 11µM*, GPR32 ag 8, HTT prom inh 61% and PTAP-TSG101 blk inactive.
Cc1ccc(/C=C/c2onc(C)c2S(=O)(=O)N2CCC(C(=O)NCc3ccco3)CC2)cc1 was read as B2AR arrestin ag inactive, GALK inh 1%, HTT-AS act -16%, GPR32 ag 88*, HTT prom inh -10% and PTAP-TSG101 blk inactive.
Screening Oc1ccc(C2CCN(c3ccnc4ccccc34)CC2)cc1O returned HTT-AS act -24% and HTT prom inh inconclusive.
Screening CN(C)CCC=C1c2ccccc2COc2ccc(CC(=O)O)cc21 returned HTT-AS act 9% and HTT prom inh 11%.
`COc1ccccc1Nc1cc(C)nc2nc(-c3ccccc3)nn12` gave B2AR arrestin ag inactive, GALK inh -3%, HTT-AS act -10%, GPR32 ag -11, HTT prom inh -13% and PTAP-TSG101 blk inactive.
